Source: PubChem BioAssay AID1745848 (National Center for Advancing Translational Sciences (NCATS), 2022)
Among all 2,100 compounds or so, about 940 (45%) were called active. About 48% were inconclusive and are not listed. Calls follow the shape of the dose curve; as a rule, active = well fitted inhibition curve with a large enough effect; inconclusive = small, poorly fitted or top-dose-only effect; inactive = no such curve, though single readings can be large or run the other way. The set was probably picked from earlier hits. Some of the results follow.

Assay: Confirmatory qHTS for Inhibitors of ATXN expression; also: nearly all actives have a fitted effect of over 65% in size;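 as to activity change, negative = inhibition: 0% = DMSO vehicle wells and -100% = medium-only wells without cells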
Conditions: ATXN2-luciferase reporter cells, luminescence, 24 h; series mostly up to 11.5 µM; activity change, negative = inhibition: at the top concentration
Procedure, shortened: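 A titration, incubated 24 h with reporter cells expressing ATXN2-luciferase. Luminescence (SteadyGlo) gives ATXN2 expression, multiplexed GF-AFC fluorescence gives viability; normalised to DMSO and medium-only wells.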
Potency is read from the fitted curve at half-maximal effect.

Potency, active:
Cc1cccc(NC(=O)c2cc(-c3ccccn3)nc3ccccc23)c1C 17.8 µM, CCCCOc1ccc(C(=O)NNC(=O)c2cnccn2)cc1OC 17.8 µM, O=C(NC(Nc1nc2ccc([N+](=O)[O-])cc2s1)(C(F)(F)F)C(F)(F)F)c1ccccc1 0.355 µM, CCc1ccc(-c2nc(CS(=O)CC(=O)NCc3ccco3)c(C)o2)cc1 (stereo not drawn) 0.398 µM, NC(Cc1ccc(F)cc1)c1csc(NC(=O)NC(c2ccccc2)c2ccccc2)n1 (stereo not drawn) 28.2 µM, COc1cccc(/C=N/NC(=O)c2cc3c(OC)cccc3[nH]2)c1O 2.24 µM, CCc1ccc(N(CC)C(=O)c2ccc3c(Cl)c4c(nc3c2)CCC4)cc1 3.55 µM, CCCCC(=O)NC(c1ccco1)c1cc(Cl)c2cccnc2c1O (stereo not drawn) 3.55 µM, CCc1cc(-c2nnn(CCC3COCCO3)c2CC)ccc1-c1cn(CCc2c[nH]c3ccccc23)nn1 (stereo not drawn) 8.91 µM, CCN(CC)CCC(=O)Nc1cccc2c1C(=O)c1ccccc1C2=O 1.58 µM, CN1CCC(NC(=O)c2cc(-c3cccc(Br)c3)nc3ccccc23)CC1 25.1 µM, COc1cccc(NC(=O)CSc2nc3ncc(Br)cc3[nH]2)c1 3.98 µM, Cc1cc(=O)[nH]c(N=N/C(=N/Nc2ccccc2C)c2ccccc2)n1 1.58 µM, C[C@@H]1C[C@@H]2O[C@H]2/C=C\C=C\C(=O)Cc2c(Cl)c(O)cc(O)c2C(=O)O1 0.631 µM, Cc1cccc(NC(=O)CCC(=O)N/N=C/c2ccc(O)cc2O)c1 3.16 µM, COc1ccc(/C=C2\CN(Cc3ccccc3)C/C(=C\c3ccc(OC)c(O)c3)C2=O)cc1O 3.98 µM, Oc1ccc(Cl)c2cccnc12 28.2 µM, O=c1c2c(-c3ccccc3)csc2nc2c3ccccc3c(NCCN3CCOCC3)nn12 3.16 µM, NC(=Nc1nc(-c2ccccn2)cc2ccccc12)c1ccccn1 0.0562 µM, CCC(=O)NC(c1ccc(OC)cc1)c1cc(Cl)c2cccnc2c1O (stereo not drawn) 3.16 µM, CCCC(=O)NC(c1ccc(OC)c(OC)c1)c1cc(Cl)c2cccnc2c1O (stereo not drawn) 2.51 µM, COc1ccc(C(NC(=O)c2cccnc2)c2cc(Cl)c3cccnc3c2O)cc1OC (stereo not drawn) 2.51 µM, CC(=O)NC(C)c1cc(Cl)c2cccnc2c1O (stereo not drawn) 3.98 µM, N=c1c2c(n(Cc3ccc(Br)cc3)c3c1CCC3)CCCC2 1.12 µM, C=CCc1ccccc1OCC(=O)N/N=C/c1ccc(OC(C)=O)cc1OC(C)=O 15.8 µM, CC(=O)Oc1ccc(N(C(C)=O)S(=O)(=O)c2ccc(C)cc2)c2ccccc12 3.16 µM, COc1cccc(-c2ccc(NC(=O)C3CCCN(Cc4cnn(C(C)C)c4)C3)cc2)c1 (stereo not drawn) 3.16 µM, COc1cccc2c1C1COC3C4CC(C(=O)O)C(C(C2)N13)N4C (stereo not drawn) 10 µM, Oc1ccc2ccccc2c1/C=C/c1ccc2c(Br)cc(Br)c(O)c2n1 12.6 µM, Cc1onc(-c2c(Cl)cccc2Cl)c1C(=O)N/N=C(\N)COc1ccc(Cl)cc1 2.51 µM, N#C/C(=C\C=C\c1ccccc1[N+](=O)[O-])C(=O)NCc1ccccc1 2.82 µM, O=S(=O)(Nc1cccc2cccnc12)c1ccccc1 1.58 µM, COc1ccccc1-n1c(-c2ccccc2)c[n+]2c1CCc1ccccc1-2 7.94 µM, CCN1C(=O)/C(=C/c2nc3ccccc3c(=O)n2-c2ccccc2)c2ccccc21 25.1 µM, Nc1ccn([C@@H]2O[C@H](CO)[C@@H](O)C2O)c(=O)n1 (stereo partly drawn) 3.55 µM, CCn1c2ccccc2c2cc(/C=C(/C#N)C(N)=S)ccc21 0.447 µM, CC(C)C(=O)NC(c1cccc([N+](=O)[O-])c1)c1ccc2cccnc2c1O (stereo not drawn) 2.24 µM, Cn1c(CCN2CCN(c3ccccn3)CC2)nc2cc(NC(=O)COc3ccc(Cl)cc3)ccc21 11.2 µM, COc1ccc(OC)c(C(=O)/C=C/c2ccccc2C(F)(F)F)c1 3.16 µM, CN(C)CCNc1ncnc2c1sc1nc(N3CCOCC3)c3c(c12)CC(C)(C)SC3 15.8 µM, O=C(Nc1nc(-c2ccccc2)cs1)c1ccccc1NS(=O)(=O)c1ccc(F)cc1 2 µM, O=C(CNC(=O)c1ccccc1Br)N/N=C/c1ccccc1O 15.8 µM, COc1cccc(CNc2nc(NCc3ccccc3)nc3ccsc23)c1 15.8 µM, CC(=O)Nc1cccc(-c2ccnc3c2CC(C)(C(=O)Nc2cccc(Oc4ccccc4)c2)O3)c1 (stereo not drawn) 25.1 µM, COc1cc(-c2cnc3c(NC=O)cc(-c4cccc(C(F)(F)F)c4)cn23)cc(OC)c1OC 12.6 µM, O=C(N/N=C/c1ccccc1O)C1SCCCS1 14.1 µM, COc1ccc(-c2csc(NC(=O)C3CCN(c4ncnc5sc(C)c(C)c45)CC3)n2)cc1OC 3.98 µM, COc1cc(CC(=O)Nc2nc(-c3ccc(F)c(F)c3)cs2)cc(OC)c1OC 3.98 µM, O=C(CNC(=O)c1ccc2c(c1)OCO2)N/N=C/c1cc(Br)ccc1O 3.55 µM

Activity change, negative = inhibition, inactive:
CN1CCC(N(C)C(=O)c2ccc(Cl)c(S(=O)(=O)N3CCc4ccccc43)c2)CC1 -26% [at 57.5 µM], Cc1ccc2c(c1)C1CN(C)CCC1N2C(=S)NC(=O)c1ccc(Br)cc1 (stereo not drawn) -21.5%, COc1ccc(/C=C/C(=O)Nc2cccc(S(=O)(=O)N3CCCC3)c2)cc1OC -15.2%, Cc1nc(SC2CC(=O)N(c3ccccc3)C2=O)n[nH]1 (stereo not drawn) 5.8% [at 57.5 µM], CCCCOc1ccc(NC2=NC3(CCCC3)N=C(N)N2)cc1 -18% [at 57.5 µM], CC(C)(C)c1ccc(NC(=O)N2CCCN(c3c(Cl)cncc3Cl)CC2)cc1 -19.3% [at 57.5 µM], CN(C)CCC(c1ccc(Br)cc1)c1ccccn1 (stereo not drawn) -29.7% [at 57.5 µM], CC(=O)Oc1ccc(Nc2ccccc2)cc1 -27.7%, Cc1cc(SCC(=O)NN)c2cc(Br)ccc2n1 2.8% [at 57.5 µM]
